About 79,000 compounds went through this panel and 15% of them were active in at least one assay; those are over-represented in the sample as a whole. Rule as the data show it: active = growth inhibition above about 70%; inactive = the rest.
Experiments:
[1] = NCI Yeast Anticancer Drug Screen. Data for the rad50 strain (AID 155);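 also: 0% = growth of vehicle-only cultures of the same strain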; conditions: S. cerevisiae rad50 strain growth inhibition; at 50.0 µM; active compounds read high
Method in brief: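 Genetically altered yeast (DNA repair pathway); compound treatment; growth inhibition vs vehicle ctrl.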

[2] = NCI Yeast Anticancer Drug Screen. Data for the mec2-1 strain (AID 157); conditions: S. cerevisiae mec2-1 strain, at 50.0 µM, active compounds read high
Method in brief: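 Strain: mec2-1 (DNA repair/cell cycle alteration). Compound exposure, then growth measured; inhibition expressed relative to vehicle.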

[3] = NCI Yeast Anticancer Drug Screen. Data for the sgs1 mgt1 strain (AID 161);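 also: 0% = growth of cultures given vehicle only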; conditions: S. cerevisiae sgs1 mgt1 strain, at 50.0 µM, active compounds read high
Method in brief: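 Inhibition of yeast growth, normalised to vehicle-treated controls, is reported for a strain bearing genetic alterations in DNA damage repair.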

[4] = NCI Yeast Anticancer Drug Screen. Data for the cln2 rad14 strain (AID 165);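 also: 0% = growth equal to vehicle treated cultures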; conditions: S. cerevisiae cln2 rad14 strain, at 50.0 µM, active compounds read high
Method in brief: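 Compounds are applied to the cln2 rad14 yeast strain, and growth is then compared with that of vehicle-treated cultures to give inhibition.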

[5] = NCI Yeast Anticancer Drug Screen. Data for the bub3 strain (AID 167); conditions: S. cerevisiae bub3 mutant strain, at 50.0 µM, active compounds read high
Method in brief: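 Yeast carrying a defined mutation is treated with each compound, and growth is compared with that of vehicle-exposed cells to give inhibition.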

[6] = NCI Yeast Anticancer Drug Screen. Data for the mlh1 rad18 strain (AID 175); conditions: S. cerevisiae mlh1 rad18 strain growth inhibition; at 50.0 µM; active compounds read high
Method in brief: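 Read-out is yeast growth inhibition, calculated against vehicle-only controls. The compound was applied to a strain engineered with DNA damage repair alterations.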

Measured: growth inhibition

COc1cc(CC2c3cc(OC)c(OC)cc3CC[N+]2(C)C)c(Oc2cc(CC3c4cc(OC)c(OC)cc4CC[N+]3(C)C)ccc2OC)cc1OC (stereo not given)
inactive: [1] 8.35% | [2] 10.1% | [3] -0.85% | [4] -4.45% | [5] -6.05% | [6] 28.6%

CC(=O)NC1C(OC(C)C(=O)NC(C)C(=O)NC(CCC(=O)NCCCCCNc2ccc([N+](=O)[O-])c3[nH]c4ccccc4c(=O)c23)C(N)=O)C(O)C(CO)OC1(C)OCc1ccccc1 (stereo not given)
inactive: [1] 13% | [2] 13.1% | [3] 27.2% | [4] 23.9% | [5] 19.9% | [6] 32.9%

O=C(c1ccccc1)c1cc[n+]([O-])cc1
inactive: [1] -5.6% | [2] -11.8% | [3] -18% | [4] -16.9% | [5] -8.7% | [6] 12.7%

Nc1nc2ccc3ccccc3c2c(=O)[nH]1
inactive: [1] -4.35% | [2] 2.35% | [3] -1.55% | [4] -10.1% | [5] -15.6% | [6] 12.7%

O=C(O)C1C(C(=O)O)C1c1ncnc2nc[nH]c12 (stereo not given)
inactive: [1] -0.95% | [2] -13.7% | [3] -4.95% | [4] -26.8% | [5] -17.8% | [6] 7.4%

O=C(O)c1c2ccccc2nc2c1sc1ccccc12
inactive: [1] -17.9% | [2] -8% | [3] -3.05% | [4] -63.6% | [5] -1.45% | [6] -7.85%

Cn1c(=O)c2c(nc(CN3CCOCC3)n2C)n(C)c1=O
inactive: [1] -1.35% | [2] -11.2% | [3] 3.55% | [4] -25.4% | [5] 3.6% | [6] 7.2%

CC1=CC(=O)C(CCC#N)C(C)(C)C1 (stereo not given)
inactive: [1] -8.6% | [2] -17.9% | [3] -1.75% | [4] -36.9% | [5] 5.85% | [6] -0.4%

CC(=O)c1c(C)cc(C(C)(C)C)cc1C
inactive: [1] 18.4% | [2] -1.1% | [3] 12.8% | [4] -0.55% | [5] 9.3% | [6] 13.8%

C[N+](C)(C)c1cc[c]([Sn]([c]2ccc([N+](C)(C)C)cc2)([c]2ccc([N+](C)(C)C)cc2)[c]2ccc([N+](C)(C)C)cc2)cc1
inactive: [1] 16.4% | [2] -5.75% | [3] 20.2% | [4] 6.65% | [5] -0.15% | [6] 11.3%

NC(=O)c1ncn2c(=O)n(CCCl)nnc12
inactive: [1] -17.2% | [2] -9.4% | [3] 1.4% | [4] 19.5% | [5] -4.15% | [6] -47.2%

CCC12CC3(C(=O)OC)OC1C(O)CN1CCc4c(n3c3cc(OC)ccc43)C12 (stereo not given)
inactive: [1] 6.9% | [2] -42.1% | [3] 12.2% | [4] 5.05% | [5] -9.35% | [6] 1.5%

N#CC(C(=N/NC(N)=S)/C(=N\NC(N)=S)C(C#N)c1ccccc1)c1ccccc1 (stereo not given)
inactive: [1] -34.5% | [2] -5.35% | [3] -30.8% | [4] -8.25% | [5] -14.2% | [6] -15.7%

COc1ccc(OC)c(NC(=O)SC(C)C)c1
inactive: [1] -5.3% | [2] -21.8% | [3] -9.45% | [4] 0.15% | [5] 18.2% | [6] -3.65%

OCC1=CCCCC1
inactive: [1] 6.95% | [2] 1.85% | [3] -6.65% | [4] 12.7% | [5] -14.5% | [6] 0.25%

O=C(N/N=C\c1ccncc1)Nc1ccc(N=Nc2ccccc2)cc1
inactive: [1] 13.2% | [2] 6.05% | [3] 17.6% | [4] -2.6% | [5] 5.9% | [6] 19.6%

Nc1ccncn1
inactive: [1] -20.9% | [2] -0.85% | [3] -2.45% | [4] -5% | [5] -4.35% | [6] -13.8%

Cc1cc2c(c3ccccc13)Cc1ccccc1-2
inactive: [1] -5.65% | [2] 9.2% | [3] -7% | [4] 7.35% | [5] 15.4% | [6] -13.8%

CCN(CC)C(=O)c1ccc[n+](Cc2ccc(Cl)c(Cl)c2)c1
inactive: [1] 3.15% | [2] -8.25% | [3] -8.75% | [4] 6.45% | [5] 1.2% | [6] 9.25%

O=C(O)CCc1ccc2c(c1)OCO2
inactive: [1] -2.1% | [2] -24.1% | [3] -5.85% | [4] -5.4% | [5] -34.1% | [6] -11.4%

Reference: PubChem BioAssay (NCI)
